An excerpt weighted towards active compounds, which were near 28% of everything screened.
PLK1 inh: PLK1 (human) kinase inhibition | 97,000 tested, 0.53% active | inhibition, % at 10 µM | recombinant PLK1 kinase, TR-FRET peptide phosphorylation | AID 619;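 active means inhibition of 50% or more in the single-concentration screen; inactive means inhibition below 50%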;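 further: 0% = DMSO max control and 100% = H-89 dihydrochloride min control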
CYP2C19 activ: increases human CYP2C19 enzyme activity; recombinant CYP2C19, luciferin-H EGE luminescence; active compounds read high; 0 = fully inhibited enzyme, 1 = untreated enzyme; AID 1025; 96,000 tested, under 10 active; activation factor at 5 µM; P33261;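 active means activation factor of at least 2 at 5 µM in the primary screen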;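 further: 0 = wells with 2.5 mM tranylcypromine and 1 = vehicle-only wells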
CYP2C9 inhib: human CYP2C9 inhibition. P11712. CYP2C9 Supersomes, luciferin-H conversion, luminescence. inhibition, % at 5 µM. 96,000 tested, 20% active. AID 777;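 active means blocking of liver enzyme CYP2C9 beyond about 50% at 5 µM, limit read from the data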
Target sequence (P11712 whole entry, looked up): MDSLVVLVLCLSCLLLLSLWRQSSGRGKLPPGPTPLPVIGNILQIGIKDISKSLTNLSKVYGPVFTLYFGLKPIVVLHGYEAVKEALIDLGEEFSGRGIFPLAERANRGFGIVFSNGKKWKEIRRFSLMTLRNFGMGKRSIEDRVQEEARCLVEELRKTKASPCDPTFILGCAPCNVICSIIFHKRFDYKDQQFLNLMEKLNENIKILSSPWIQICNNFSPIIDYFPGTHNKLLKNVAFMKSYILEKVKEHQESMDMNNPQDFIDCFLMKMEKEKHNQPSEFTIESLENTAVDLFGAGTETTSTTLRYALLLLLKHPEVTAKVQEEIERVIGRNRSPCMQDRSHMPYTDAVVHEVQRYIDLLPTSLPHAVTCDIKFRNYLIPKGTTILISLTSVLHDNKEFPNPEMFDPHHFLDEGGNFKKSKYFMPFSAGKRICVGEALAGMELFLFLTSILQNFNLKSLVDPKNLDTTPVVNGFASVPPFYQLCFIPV
CYP2C9 activ: increases human cytochrome P450 2C9 activity. recombinant CYP2C9, luciferin-H conversion, luminescence; active compounds read high; factor 1 = untreated enzyme, 0 = blocked. 96,000 tested, 1.4% active. activation factor at 5 µM;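 active means activation factor of 2 or more for CYP2C9 at a 5 µM dose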;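 further: 0 = sulfaphenazole-blocked wells and 1 = vehicle-only wells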
Plk1 PBD FP: Plk1 (human) PBD binding inhibition | P53350 | Plk1 PBD phosphopeptide binding, fluorescence polarization | inhibition, %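 (tested at about 20 µM)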 | 97,000 tested, 0.13% active; in the data active means inhibition above about 34%, passing the limit was not always enough
CYP2C19 inh: blocks human cytochrome P450 2C19; P33261; CYP2C19 Supersomes, luciferin-H EGE luminescence, 30 min; inhibition, % at 5 µM; 96,000 tested, 21% active; AID 778;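 active means CYP2C19 inhibition above a set limit at 5 µM in the primary screen, cut at about 50% in these data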;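 further: plate controls were negative control wells for no effect and 2.5 mM tranylcypromine positive control for full effect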
Active calls of the source: *; · = not tested or not shown.

SMILES	PLK1 inh	CYP2C19 activ	CYP2C9 inhib	CYP2C9 activ	Plk1 PBD FP	CYP2C19 inh
CCN(CC)C(=O)CSc1nnc(-c2ccccn2)n1-c1ccc(C)c(C)c1	-10	1.1	-1	1	10	-5
CCC(=O)Nc1ccc2c(c1)ncn2-c1ccccc1OC	-2	1.1	-46	1.5	-16	-9
CCOc1cc2c(cc1C(C)(C)C)NC(=O)CS2	-6	1	-10	1.1	-9	-1
c1ccc(-c2ccc(-n3ccnc3)cc2)cc1	3	0	90*	0.1	19	99*
Cc1ccc(N(C(=O)c2csnn2)C(C(=O)NC(C)(C)C)c2cccs2)cc1 (stereo not given)	-6	0.2	6	0.9	-27	77*
CCOC(=O)/C(=N\Nc1cccc(C(F)(F)F)c1)N(CCOC)CCOC	-6	0	89*	0.1	-12	99*
Cc1ccccc1NC(=S)NC1CC2CCC(C1)N2Cc1ccco1 (stereo not given)	-16	1.1	-6	1.1	7	-8
CCc1cc2c(=O)c(-c3cscn3)coc2cc1O	·	1.1	-17	1.2	·	-10
CCOC(=O)C1=C(C)NC(SCC(N)=O)=C(C#N)C1c1ccncc1 (stereo not given)	-6	0.2	75*	0.2	-13	82*
COc1ccc(C(=O)N2CCN(c3ccc(C)cc3C)CC2)cc1OC	·	0.9	23	0.8	·	8
COc1ccc(S(=O)(=O)N=C2C=C(C)C(=O)C(C)=C2)cc1	-12	0.3	-66	1.7	4	66*
COc1ccc(-c2nc(-c3cccs3)c(-c3cccs3)[nH]2)cc1O	-3	0.1	96*	0	9	88*
O=C(CSc1nnnn1C1CCCC1)Nc1cccc(NC(=O)c2ccco2)c1	-11	0.2	83*	0.2	5	83*
CCC(=O)Nc1ccc2c(c1)ncn2-c1ccccc1	-9	1	11	0.9	-11	5
O=C(CCn1nc(-c2ccccc2)ccc1=O)N1CCOCC1	-14	0.7	-4	1	-4	26
COc1ccc(CC(=O)NC(c2ccccc2)c2ccccc2)cc1S(=O)(=O)N1CCOCC1	-10	1.1	27	0.7	-21	-12
CCOC(=O)c1oc2ccccc2c1CSc1nnnn1-c1ccc(OC)cc1	-15	0.8	13	0.9	0	16
CCN(CC)c1ccc(C2C(C(=O)OCCOC)=C(C)NC3=C2C(=O)CCC3)cc1 (stereo not given)	0	0.6	37	0.6	15	45
COc1ccc(S(=O)(=O)Nc2ccc(C(F)(F)F)cc2)cc1OC	-7	0	62*	0.4	3	99*
CN(C)S(=O)(=O)c1cccc(C(=O)Nc2cc(Cl)cc(Cl)c2)c1	-8	0.7	98*	0	11	32
CCCc1nnc(SCC(=O)N2C(C)CCCC2C)n1CC1CCCO1 (stereo not given)	-3	0.8	-1	1	9	18
Cc1ccc2c(c1)-c1cc(C)nn1C(c1ccc3c(c1)OCO3)N2 (stereo not given)	-5	0	89*	0.1	0	96*
CCc1ccc(-c2nc(CSCC(=O)N3CCN(c4ccccn4)CC3)c(C)o2)cc1	2	0.6	64*	0.4	10	36
CC1CN(C(=O)C(C)Sc2nc3ccccc3s2)CC(C)O1 (stereo not given)	-6	0.1	44	0.6	-18	94*
COc1cc(/C=C2/SC(=O)N(Cc3ccccc3)C2=O)ccc1OCc1ccncc1	-3	0.2	82*	0.2	-6	80*
SMILES	PLK1 inh	CYP2C19 activ	CYP2C9 inhib	CYP2C9 activ	Plk1 PBD FP	CYP2C19 inh
Cc1ccccc1CSc1nnc(-c2cccs2)n1Cc1ccco1	0	0.4	39	0.6	-10	62*
COc1ccc(Cn2nnnc2CN2CCOCC2)cc1	-16	·	·	·	4	·
CSc1nc2nc(-c3ccccc3)cc(C(F)(F)F)n2n1	-9	0.9	31	0.7	8	15
Cc1cccc(NC(=O)C2CCN(c3nccc(C)n3)CC2)c1	1	0.3	-44	1.4	14	70*
N#CC1=C(N)C2=C(N3CCCCC3)CCCC2C1(C#N)C#N (stereo not given)	-9	0.9	51*	0.5	-7	14
O=C(Nc1nnc(Cc2ccccc2)s1)c1ccco1	25	1	27	0.7	-2	2
Cc1nn(C)c(Oc2cccc(Cl)c2)c1C(=O)O	-5	0.9	9	0.9	-16	6
COCCNC(=O)C(c1ccco1)N(C(=O)Cn1nnc2ccccc21)c1cc(C)ccc1C (stereo not given)	-14	0.6	12	0.9	-3	36
COc1ccc(NC(=O)Cn2nc(Cc3cccnc3)c3ccccc3c2=O)cc1OC	-18	1	18	0.8	20	4
O=C(Nc1ccc(Cl)cn1)C1CCCN1S(=O)(=O)c1cccc2ccccc12 (stereo not given)	-6	0.7	-21	1.2	0	32
COC(=O)c1sc2ccccc2c1NC(=O)c1cccs1	-9	0.7	60*	0.4	4	35
CCc1cc2cc3c(cc2nc1SCC(=O)Nc1cc(C)on1)OCO3	-11	1.1	-23	1.2	1	-15
CCC(C)COC(=O)C(C#N)c1nc2ccccc2nc1N1CCCCC1 (stereo not given)	-5	0.5	66*	0.3	5	50
COc1ccc(C(=O)Nc2ccccc2-c2nnn(CC(=O)NCc3ccco3)n2)cc1	-20	0.7	75*	0.3	8	31
CC(C)N(C(=O)N1CCC(c2nc(-c3ccncc3)no2)CC1)C(C)C	-6	0.3	28	0.7	-28	66*
CC1(c2ccc(Cl)c(Cl)c2)NC(=S)N2C1NC(=S)N2c1ccccc1 (stereo not given)	4	0.2	37	0.6	25	78*
Cc1ccc2nc(NC(=O)COC(=O)CSc3nc(C)cc(C)n3)sc2c1	-9	0.8	29	0.7	4	18
O=C(C1CCCCC1)N(Cc1ccccc1)c1ccccn1	-12	1	-16	1.2	-3	4
COCCn1nnnc1C(c1ccc(OC)c(OC)c1)N1CCN(c2nc3ccccc3s2)CC1 (stereo not given)	-8	1	69*	0.3	-19	0
CCN(CC)CCCN(Cc1cc2cc(OC)ccc2[nH]c1=O)C(=O)Nc1ccc(F)cc1	-3	0.4	84*	0.2	0	62*
CCOC(=O)c1ccc(NC(=S)NNC(=O)C2(C)CC2(Cl)Cl)cc1 (stereo not given)	-8	·	·	·	11	·
CCOC(=O)CN1C(=O)C(C)(C)Oc2ccc(C(=O)Nc3ccccc3OC)cc21	-6	0.2	32	0.7	-19	82*
O=C(/C=C/c1ccco1)NC(=S)NNC(=O)c1ccco1	-5	·	·	·	12	·
COCCn1c(C)cc(C(=O)COC(=O)CCN2C(=O)c3ccccc3C2=O)c1C	-7	0.7	14	0.9	29	33

Screening results deposited in PubChem BioAssay by several laboratories.
